This note sets out measurements from PubChem BioAssay AID652180 (National Center for Advancing Translational Sciences (NCATS), 2013).

Molecules are shown by their SMILES. Inconclusive results are not listed. Activity calls are given as the source filed them. The call rests on the fitted dose curve; in most records, active means well fitted inhibition curve with a large enough effect; inconclusive means small, poorly fitted or top-dose-only effect; inactive means no such curve, though single readings can be large or run the other way.

A short description of this test: qHTS Assay for Lipid Storage Modulators: 3T3L1 Assay against Probe and Analogs. The following applies: 3T3-L1 lipid droplets, BODIPY imaging, oleic acid, 18-24 h; series mostly up to 46.1 µM. From the text: Storing lipids as a reservoir for energy or the anabolism of elementary metabolites is a common feature of probably all cells and is conserved from bacteria to humans. The universal cellular lipid storage organelle is the so-called lipid storage droplet (LD). Although ubiquitous, LDs share a simple structure composed of a hydrophobic core that harbors the storage lipids, which is shielded by a droplet-specific phospholipid monolayer to which proteins are attached. The current model of LD biogenesis involves an incorporation of the lipid core into the membrane leaflets of the endoplasmic reticulum (ER) followed by a subsequent budding-like maturation of a LD, which ultimately pinches off. Once released, LD volume can increase by localized lipogenesis or fusion of existing droplets. Storage lipids are re-mobilized enzymatically by lipase activity. Lipase regulation in the adipocyte is heavily studied and involves multiple components including catecholamine signaling, the LD-associated proteins Perilipin and comparative gene identification-58 (CGI-58) and at least two lipases named hormone sensitive lipase (HSL) and adipocyte triglyceride lipase (ATGL). LD regulation outside of the adipocyte is poorly understood and only few components are known. However, there is an urgent need to learn more about ectopic fat depots as mislocalized storage of lipids, for example in the liver or muscle, is an eminent health problem associated with insulin resistance or the metabolic syndrome. We developed a laser-scanning cytometer assay to enable 1,536-well screening and combined the results of the small molecules screen with an RNAi database based on lipid storage. In this assay we tested analogs of the probe against a mammalian cell line (3T3L1), to see if these small molecules could disrupt lipid storage. NIH Molecular Libraries Probe Production Centers Network [MLPCN] NIH Chemical Genomics Center [NCGC] MLPCN Grant: MH085686 Assay Submitter (PI): Mathias Beller, Max-Planck-Institut fur Biophysikalische Chemie
3T3L1 cells were obtained from ATCC (CL-173). 4 uL of cells at 1.25 X 105 cell/mL were dispensed into 1536 well Poly-D-Lysine coated black with clear bottom imaging plates (Corning, #7356) to obtain 500 cells/well, and cultured at 37 °C, 95% humidity, and 5% CO2 overnight. The culture medium used was OPTI-MEM containing 5% fetal bovine serum (FBS). Triacsin C (Sigma-Aldrich T-4540), an inhibitor of long-chain fatty acyl CoA synthetase that blocks synthesis of triglycerides, was used as a positive control for lipid under-storage. A total of 23 nL of compounds dissolved in DMSO at different concentrations were transferred to the assay plates using a Kalypsys 1536-pin tool, the final DMSO concentration was 0.46%. One microliter of oleic acid at 400 uM (Calbiochem, #4954) was added to induce lipid droplet formation in the cells, and the plates were lidded. After 18-24 hours of incubation at 37 °C, 95% humidity, and 5% CO2, cells were fixed (8 % paraformaldehyde in PBS, 30 min, room temperature), washed three times with PBS, then stained for lipid droplet and nucleus using 4uL of PBS solution containing BODIPY lipid dye 493/503 (1:2000 dilution, Life Technologies, #3922) and Hoechst 33342 (1:1000, Life Technologies, #H3570) with Washer dispenser EL406(Biotek). Images were acquired using InCell 2000 (GE). Number of cells, number of lipids and sizes of lipids were analysis using GE Investigator software.
With `CCOc1ccc(CCNC(=O)c2cc3sccc3n2Cc2ccc(F)cc2F)cc1OCC`, the Potency was 23.5 nM (active).

For `CCOc1ccc(CCNC(=O)c2cc3ncccc3n2Cc2cccc(C)n2)cc1OCC`, the Potency entry was “inactive”.

Consider `CCOc1ccc(CCNC(=O)c2cc3cnccc3n2Cc2cccc(C)n2)cc1OCC`, for which the Potency result was “inactive”.

For `CCOc1ccc(CCNC(=O)c2cc3ccncc3n2Cc2cccc(C)n2)cc1OCC`, the Potency result was “inactive”.

For the compound `CCOc1ccc(CCNC(=O)c2cc3ccccc3n2Cc2ccccn2)cc1OCC`, the Potency is 46.9 nM (active).

Consider `CCOc1ccc(CCNC(=O)c2ccccc2)cc1OCC`, for which the Potency is 2350 nM (active).

Take `CCOc1ccc(CCNC(=O)c2ccc(Oc3ccccc3)cc2)cc1OCC`: the Potency is 246 nM (active).
